From PubChem
Sfp PPTase inh – blocks B. subtilis Sfp PPTase activity; AID 1490; Q9F4F7; Biochemical Sfp PPTase activity, qHTS; Potency, µM, for inactives: largest response in the series, negative = inhibition, hits mostly inhibitors; actives 3.5% (n = 310,000);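 note: the enzyme is Sfp with the accession as filed and its product quenches rhodamine fluorescence; potency is the fitted concentration of half-maximal effect; 0% = enzyme reaction without inhibitor and -100% = no enzyme wells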
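Reaction rates are the 30-min fluorescence difference (ex 525, em 598 nm) in wells containing 15 nM Sfp, 5 uM rhodamine-CoA and 12.5 uM BHQ-2-YbbR at pH 7.6 with 10 mM MgCl2.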
FBPA coupling cs – inhibits coupling enzyme system, counter-screen for aldolase hits; coupling enzyme system counterscreen, AmpLite Red fluorescence; actives 0.67% (n = 290,000); activity change, negative = inhibition, % at 58.2 µM, hits read low; AID 2472; in the data active = activity change below about -30%
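Counterscreen of the coupled detection system alone, without aldolase: glyceraldehyde-3-phosphate coupling enzymes plus AmpLite Red readout. Compounds at 57.5 uM final, 10 min RT preincubation, 20 min RT reaction, fluorescence 525/598 nm.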
Tau FP inhib – blocks human tau fibril formation measured by polarization. K18 P301L tau heparin fibrillization, Alexa594 FP, 6 h. Potency, µM (highest dose often 57.7 µM), for the others: top-dose activity, negative = inhibition, usual class: inhibitors. actives 0.39% (n = 280,000). P10636. AID 1468; note: potency is the fitted concentration of half-maximal effect; nearly all actives have a fitted effect of over 55% in size
Target sequence (P10636 561-689 P618L limits assumed): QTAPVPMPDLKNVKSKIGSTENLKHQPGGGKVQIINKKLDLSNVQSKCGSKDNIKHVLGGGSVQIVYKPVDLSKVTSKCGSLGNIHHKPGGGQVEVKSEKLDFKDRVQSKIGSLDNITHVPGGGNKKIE
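Human tau K18 […] P301L fragment, 15 uM unlabeled plus 0.24 uM Alexa 594-labeled tau (final), with compound and 20 uM heparin in 100 mM sodium acetate pH 7; 6 hr at 37 C, then Alexa 594 FP read.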
Tau ThT inhib – tau fibrillization inhibition (ThT binding); actives 2.1% (n = 270,000); P10636; Potency, µM (top dose mostly 57.4 µM), without a hit: at the highest dose activity, negative = inhibition, usual class: inhibitors; recombinant tau K18 P301L, heparin-induced fibrillization, ThT fluorescence; AID 1460; note: potency is the fitted concentration of half-maximal effect; nearly all actives have a fitted effect of over 55% in size
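ThT emission at 510 nm, taken 1 hr after adding 30 uM dye, quantifies aggregates formed when 20 uM heparin acts on human tau K18 P301L for 6 hr at 37 C.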
Tau fluor cs – counter-screen for tau fibril formation inhibitors | tau K18 P301L Alexa594 fluorescence, heparin fibrillization | Potency, µM (series often up to 57.7 µM), inactives show at the top dose activity change, negative = decrease | actives 0.93% (n = 280,000) | AID 1463; note: potency is the fitted concentration of half-maximal effect; nearly all actives have a fitted effect of over 55% in size
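Human tau K18 P301L (15 uM unlabeled, 0.24 uM Alexa 594-labeled) in 100 mM sodium acetate pH 7 with 20 uM heparin, 6 hr at 37 C. ThT 30 uM added, 1 hr ambient; Alexa 594 FP and total fluorescence read at 555/632 nm.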
An asterisk follows results filed as active; u = inconclusive; x = no result given; ! = not confirmed by another sample; [ ] = another dose, or the depositor's remark. Only some compounds are listed: those with a hit (about 5.2% of all), similar ones and a draw of the others. Unless noted, calls come from the whole dose curve; as a rule, active = well fitted curve in the direction sought with a large enough effect; inconclusive = small, poorly fitted or top-dose-only effect, or another doubt; inactive = no such curve, though single readings can be large; an effect the other way counts as inactive or inconclusive. Unless noted, % is set by controls: 0 for no effect and ±100 for the full control effect.

SMILES | Sfp PPTase inh | FBPA coupling cs | Tau FP inhib | Tau ThT inhib | Tau fluor cs
COc1ccc(/C=C/C2=NC(=C\N(C)C)/C(=O)O2)cc1 | 79.4µM* | -10.8 | 11.9% | u | u
O=C(CCc1ccc(Oc2cc([N+](=O)[O-])cc([N+](=O)[O-])c2)cc1)N1CCCCCC1 | 17.8µM* | -0.9 | -0.1% | u | -24.7%
C=C(C)[C@H]1CC=C(CO)CC1 | 16.9% | 4.9 | -7.9% | -4.7% | -7.5%
O=C1ON=C(c2ccccc2)/C1=C\c1ccco1 | 14.1µM* | -0.4 | -7.5% | u | -16.5%
CCOC(=O)c1c(C2COc3ccccc3O2)csc1NC(=O)c1ccccc1 (stereo not drawn) | -1.3% | 1.8 | -4.5% | -3.5% | -9.9%
Cc1cccc2cc(C#N)c(NCCNC(=O)COc3ccccc3)nc12 | 50.1µM* | -35.2* | -1.0% | 19.7% | 10.1%
COc1cccc(NS(=O)(=O)c2ccc3[nH]cc(C(=O)NC(C)c4ccccc4)c(=O)c3c2)c1 (stereo not drawn) | x | x | 7.94µM* | 10.9% | u
CC(=O)Nc1ccc(OC(=O)c2ccc(Br)c([N+](=O)[O-])c2)cc1 | -21.1% | 4.1 | u | 25.1µM* | u
CCOC(=O)c1c(NC(=S)Nc2ccccc2)sc2c1CCCCC2 | u | 1.9 | -1.0% | -15.7% | -19.8%
Cc1ccc(CNc2nc3ccccc3n2C)cc1 | -1.3% | 1.9 | x | x | x
NS(=O)(=O)c1ccc(N=Nc2c[nH]c(=O)c(O)c2)cc1 | 44.7µM* | -37.5* | u | 2.51µM* | u
COc1ccc(N2C(=O)/C(=C/N(C)C)NC2=S)cc1 | 56.2µM* | 1.5 | -5.6% | -6.1% | 3.9%
Cc1ccn2c(c1)nc(=O)c1cc(S(=O)(=O)N3CCC(C)CC3)c(Cl)cc12 | x | x | -0.3% | 4.3% | -1.8%
Cc1cc(=O)[nH]c2nnc(SCC(N)=O)n12 | x | x | -6.3% | 0.1% | 1.3%
CC(C)c1ccc(C(=O)Nc2nnc(S(=O)(=O)N3CCCCC3)s2)cc1 | 20.8% | x | x | x | x
Clc1ccccc1Cn1c(/C=C/c2ccco2)nc2ccccc21 | 50.1µM* | -0.3 | -21.0% | u | -6.5%
COC(=O)[C@@H](NC(=O)Nc1ccc(S(N)(=O)=O)cc1)C(C)C | -8.5% | 4.8 | 3.0% | -9.9% | -9.0%
CCCn1nnc(NC(=S)NC(=O)/C=C/c2ccco2)n1 | 56.2µM* | -2.8 | u | u | -6.6%
CC(C)OC(=O)CC(=O)c1sc2nc3c(cc2c1N)CN(C)CC3 | 44.7µM* | -16.3 | 9.8% | u | -15.4%
CC(C)c1ccc(C2CC(=O)N3CN(Cc4ccco4)CSC3=C2C#N)cc1 (stereo not drawn) | 2.24µM* | -9.8 | u | 22.4µM* | -24.4%
O=C(/C=C/c1ccco1)N1CCN(c2ncccn2)CC1 | u | -0.6 | -6.7% | -19.0% | -8.0%
COc1ccc(CN2CCN(C(=O)CC(C)C)CC2)c2ccccc12 | u | 1.5 | -6.5% | -15.3% | -3.4%
CN(C)c1ccc(CNS(=O)(=O)c2ccc3[nH]c4c(c3c2)CCCCC4)cc1 | x | x | 5.5% | 4.4% | u
CC(=O)OC1CC(OC(C)=O)[C@]2(C)C(CC(=O)[C@]3(C)C2CC[C@@]2(C)C(c4ccoc4)OC(=O)C4O[C@@]423)C1(C)C (stereo partly drawn) | -10.2% | 1.6 | 31.6µM* | 25.1µM* | -21.3%
COC(=O)c1ccc(NC(=O)CC2C(=O)N(c3ccc(Cl)cc3)C(=O)N2Cc2ccco2)cc1 (stereo not drawn) | x | x | u | 15.1% | u
SMILES | Sfp PPTase inh | FBPA coupling cs | Tau FP inhib | Tau ThT inhib | Tau fluor cs
O=C(Nc1cccc(S(=O)(=O)N2CCCCCC2)c1)c1cc(=O)c2ccccc2o1 | 12.8% | -2.9 | u | -9.4% | 14.1µM*[quencher]
O=C(CCNc1ccc(Cc2ccncc2)cc1)c1cccc([N+](=O)[O-])c1 | 13.0% | 2.5 | u | u | 15.8µM*[quencher]
COc1ccc(Nc2nnc(-c3ccc(C)c(S(=O)(=O)NCc4nc5ccccc5[nH]4)c3)c3ccccc23)cc1 | x | x | 11.0% | 1.0% | u
O=C(CNc1ccc2c(c1)OCO2)N/N=C\c1cn(Cc2ccccc2)c2ccccc12 | -22.3% | -0.5 | 2.5% | u | 10µM*[quencher]
CC1(CC(=O)N/N=C/c2ccc(-c3ccc(C(=O)O)cc3)o2)OCCO1 | -20.3% | -2.9 | 1.8% | -8.4% | -3.7%
C=CCn1c(O)c(N=NC(=O)OC(C)(C)C)c2ccccc21 | -0.6% | 0.2 | -4.9% | -5.3% | -4.3%
COc1cccc(-c2nc(SCC(=O)NCC3CCCO3)c(-c3ccc(C)cc3)[nH]2)c1 (stereo not drawn) | x | x | 12.6% | -9.0% | u
CN1CCc2nc3sc(C(=O)Nc4cccc(C#N)c4)c(N)c3cc2C1 | x | x | 3.2% | 12.6µM* | u
CC(C)CNc1cc(NC2CCCCC2)c2c3c(onc13)-c1ccccc1C2=O | x | x | 5.6% | u | u
CC(=O)NCc1nc2cccnc2n1Cc1ccccc1 | x | x | 1.9% | 1.9% | -2.7%
O=C(NCc1ccccc1)c1c[nH]c2ccc(S(=O)(=O)Nc3ccc4c(c3)OCCO4)cc2c1=O | 7.2% | -1.9 | u | -10.0% | 10µM*[quencher]
CCC(c1nnnn1CCOC)N(Cc1cc2cc(C)c(C)cc2[nH]c1=O)CC1CCCO1 (stereo not drawn) | u | -4.7 | 4.1% | -11.8% | -4.1%
COc1ccc(NC(=O)C(C(C)C)N2Cc3ccccc3C2=O)cc1 (stereo not drawn) | x | x | 5.8% | -9.1% | -11.1%
O=C(Cc1cc(=O)[nH][nH]1)N/N=C/c1c(F)cccc1Cl | 15.8% | 0.0 | u | u | -16.6%
COc1ccc(CNC(=O)Cn2ccc3cc(S(=O)(=O)N4CCCC4)ccc32)c(OC)c1 | x | x | 3.1% | 5.3% | -11.7%
Cc1sc2ccccc2[n+]1CC(=O)c1ccccc1 | u | -0.6 | x | x | x
CCOC(=O)CSc1nnc(-c2ccccc2)c(-c2ccccc2)n1 | -2.2% | 0.3 | x | x | x
O=C(c1ccc(CS(=O)c2ccccc2Cl)o1)N1CCN(c2cccc(C(F)(F)F)c2)CC1 (stereo not drawn) | x | x | 12.8% | -9.0% | -5.6%
Oc1c(I)cc(I)c2cccnc12 | 50.1µM*! | -11.5 | 0.4% | -16.9% | -19.6%
O=S(=O)(/N=C/c1c(O)ccc2ccccc12)c1cccs1 | -26.4% | -50.3* | u | u | -24.8%
COc1cc(C(=O)Oc2cccc(C(=S)N3CCOCC3)c2)cc(OC)c1OC | u | -7.9 | x | x | x
COc1cccc(-c2nc(SCC(=O)NC3CCCC3)c(-c3ccc(F)cc3)[nH]2)c1 | x | x | 10.4% | u | 12.6µM*[quencher]
CC1CN(C2CCN(S(=O)(=O)c3ccc4ccccc4c3)CC2)CC(C)O1 (stereo not drawn) | 31.6µM* | -2.0 | -12.8% | -9.9% | -10.8%
CN(C)c1ccc(S(=O)(=O)NCC(=O)OCC(=O)Nc2cc(Cl)cc(Cl)c2)cc1[N+](=O)[O-] | 25.9% | -1.1 | u | 28.2µM* | u
O=C(NNC(=O)C12CC3CC(CC(C3)C1)C2)c1cnccn1 | -27.8% | -0.7 | 7.5% | -2.8% | -0.1%
